In the library only some 1.6% were active in any assay of this set; here they are far more common.
V-ATPase pHluor – regulators of yeast V-ATPase proton transport; S. cerevisiae, pHLuorin cytosolic pH fluorescence; response, % at 10 µM; 0.37% of 350,000 active; in the data active means response mostly above about 7.3%, no sharp cut-off; inactive means mostly below about 5.4%; further: actives read high
PG9 binder – binds the HIV-1 gp120 antibody PG9. TR-FRET gp120-PG9 antibody binding. inhibition, % at 6.7 µM. 0.43% of 360,000 active; in the data active means inhibition above about 8.5%
NPR1 activator – GC-A (human) enzyme activation; 0.14% of 370,000 active; activation, % at 10 µM; HEK293 GC-A cells, cGMP TR-FRET, EC30 ANP; 0% at EC30 ANP, 100% saturating ANP; in the data active means activation above about 40%
Rev-erbA mod – Rev-erb alpha (human) modulation | P20393 | Rev-erbα–FITC-DNA binding, fluorescence polarization, 90 min | activity, % at 10 µM | 0.79% of 370,000 active | AID 1259318;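 active means activity above about 14%, limit read from the data; passing the limit was not always enough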;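 further: 0% = DMSO wells with 35 nM protein and 100% = DMSO wells with 750 nM protein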
NPR2 activator – GC-B (human) receptor activation. 0.11% of 370,000 active. HEK293-GC-B cells, CNP EC30, cGMP TR-FRET; 0% at EC30 CNP, 100% saturating CNP. activation, % at 10 µM. P20594;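 active means activation at 10 µM reaching about 35% in either raw or pattern-adjusted values, limit read from the data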
V-ATPase pH SP – yeast V-ATPase proton transport regulation | S. cerevisiae pHLuorin cytosolic pH | shares compounds with V-ATPase pHluor | response, % at 10 µM | 2% of 980 active; in the data active means response above about 24%;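 further: plate controls were vehicle wells for no effect and positive control wells for full effect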
Starred values were filed as active, the others as inactive; . = not tested or not shown.

SMILES	V-ATPase pHluor	PG9 binder	NPR1 activator	Rev-erbA mod	NPR2 activator	V-ATPase pH SP
CCCC1CCC2(CC1)CCC2OC(=S)Nc1ccccc1Br (stereo unspecified)	.	.	-2	2	4	.
CCOc1ccc(NC(=O)c2cn(-c3ccc(OCC)cc3)c(=O)c3cc(OC)c(OC)cc23)cc1	-2	0	19	-3	29	.
Cc1cc(=O)n2[nH]c(-c3ccco3)nc2n1	1	1	3	-4	0	.
CC(=O)Nc1cc(C(=O)OCC(=O)c2ccc(C)cc2)ccc1C	2	-1	7	3	-7	.
O=C(CSCc1ccc(F)cc1)N1CCN(c2ccc(F)cc2)CC1	3	-1	-5	-1	-1	.
CCCOc1ccc(-c2cc(C(C)=O)c3n(c2=O)CCC3)cc1	.	.	-2	-4	-2	.
CCN(CC)c1ccc(C2C(C(=O)Nc3ccccn3)=C(C)NC3=C2C(=O)CC(C)(C)C3)cc1 (stereo unspecified)	17*	0	1	-5	-2	-1
O=C(Cn1c(CO)nc2ccccc21)NCCc1ccccc1	8.1*	-1	1	0	0	1
CCOC(=O)c1[nH]c2c(c1-c1ccccc1)C(=O)CC(c1ccc(OCC)cc1)C2 (stereo unspecified)	11*	0	6	-2	-1	-6
O=C(NCCCN1CCN(CCCNC(=O)c2ccc(F)cc2)CC1)c1ccc(F)cc1	-1	1	0	-3	2	1
NNC(=O)CNC(=O)c1cccc(Br)c1	26*	1	3	-5	4	-6
O=C(NCc1ccccc1)c1ccc(CS(=O)(=O)Cc2ccccc2F)o1	-2	-2	-5	-4	1	.
COC(=O)[C@]12C[C@H](CC(=O)NCc3cccc4ccccc34)C(=O)N(Cc3ccco3)C1=C[C@H](C1CCCC1)O[C@@H]2C	.	.	-7	2	-7	.
CCOc1ccc2nc(N3CCC(C(=O)N4CCN(C(=O)c5ccco5)CC4)CC3)sc2c1	12*	.	.	.	.	4
CCOC(=O)C1=C(C)NC(C)=C(C(=O)OCC)C1C(=O)OCC(=O)N1CCc2ccccc2C1	12*	-1	-3	1	-1	-2
COCO[C@@H]1CC(CO)=C[C@H]2OCO[C@H]21	.	.	-1	-5	-2	.
C=C1C(=O)O[C@@]23[C@H]1CC[C@@H](C)[C@@H]2CC[C@@]1(C)O[C@@H]31	23*	.	.	.	.	0
O=C(NCCC1=CCCCC1)c1cc2ccccc2oc1=O	10*	-1	5	-2	-8	3
OCCC1CN(Cc2ccccc2OC2CCCC2)CCN1Cc1ccsc1 (stereo unspecified)	8.4*	-3	-13	3	-7	-1
CCCC/C=C1/C(c2ccccc2)N(Cc2ccc(OC)cc2OC)C2=NC(c3ccccc3)CC(=O)N21 (stereo unspecified)	.	.	-3	4	-5	.
O=C(CCSc1ccc(Cl)cc1)NC1CCCCC1	13*	2	-3	-4	1	-1
CCOC(=O)CCCNC(=O)COC(=O)c1cccc(F)c1	-1	-1	0	1	-4	.
O=C(N/N=C/c1cc2c(cc1Br)OCO2)c1ccccn1	4	-1	-7	-5	-6	.
CC1CCCCN1S(=O)(=O)c1coc(C(N)=O)c1 (stereo unspecified)	7.0*	4	2	-5	3	3
CCOc1cc(S(=O)(=O)N2CCN(CC)CC2)ccc1Cl	1	1	4	4	3	.
SMILES	V-ATPase pHluor	PG9 binder	NPR1 activator	Rev-erbA mod	NPR2 activator	V-ATPase pH SP
Cc1ccc(S(=O)(=O)NCC(=O)N2CCCCC2)cc1	12*	4	-2	-6	3	-42
N#Cc1c(C(F)(F)F)cc(-c2cccs2)nc1SCc1cccnc1	7.7*	2	10	-16	3	-27
COc1ccc2ccccc2c1C=NNC(=O)c1cc(-c2ccc(C)cc2)n[nH]1	.	.	0	-5	0	.
Cc1ccc(Oc2nnc(-c3cccs3)c3ccccc23)cc1	2	3	-1	15	-3	.
O=C(c1ccc([N+](=O)[O-])o1)N1CCN(c2nc3c(F)cc(F)cc3s2)CC1	31*	2	-1	-3	-7	40*
O=C(NCCNC(=O)c1ccc(F)cc1)c1ccc(F)cc1	0	0	-2	5	0	1
CC(C)C(=O)Nc1cc(=O)[nH]c2ncnn12	10*	-2	4	-1	4	0
C=CCN1C(=O)/C(=C2/Sc3ccc(OC)cc3N2C)SC1=Nc1ccccc1	-8	3	1	-4	-9	.
Cc1ccc(/C=N/NC(=O)c2nnn(-c3nonc3N)c2CSc2ccccc2)s1	8.1*	-2	4	-2	-7	-3
COc1ccc(N2C(=NC(=O)C3CCCCC3)SC3CS(=O)(=O)CC32)cc1 (stereo unspecified)	8.0*	-3	-9	9	-3	1
COc1cccc(OCC(=O)NNC(=O)Cc2cccs2)c1	14*	-2	-1	-1	5	0
CC(C)(C)OC(=O)N[C@@H](Cc1ccccc1)C(=O)N[C@@H](CO)[C@H](O)[C@@H]1C[C@@H]1C(=O)NC1CC1	11*	0	-1	-7	-2	-1
COC(=O)C1=NNC(C(=O)OC)C1c1ccccc1 (stereo unspecified)	17*	0	-1	-3	1	-1
COc1cc(NC(=O)CSc2nc3ccccc3cc2C)c(C(=O)O)cc1OC	2	-2	-6	-4	-1	.
O=C1CCCC(=O)C1C(=O)c1ccc(C(F)(F)F)cc1[N+](=O)[O-]	.	.	.	-8	.	.
CC(=O)Nc1cccc(C(=O)OC(C)C(=O)NC(=O)NC2CCCCC2)c1 (stereo unspecified)	11*	0	0	-2	0	0
CN1C2=NC(c3ccccc3)CC(=O)N2/C(=C\c2ccccc2)C1c1ccccc1C(F)(F)F (stereo unspecified)	.	.	-36	2	-32	.
O=C1C2C3C=CC(C3)C2C(=O)N1c1nccs1 (stereo unspecified)	9.4*	-3	-7	-4	5	1
Cc1ccc(Cn2cc(CN(C3CC3)S(=O)(=O)c3ccccc3Br)nn2)cc1	.	.	1	1	0	.
C=CCN1C(=O)[C@@H](CC(=O)NCc2ccccc2)[C@]2(C(=O)OCC)CCCCC/C=C/12	.	.	-1	-4	4	.
COc1ccc2c(=O)cc(-c3ccccc3F)oc2c1	5.7*	1	-1	-3	-2	-1
CC(=O)NCCSC(=O)c1ccc(F)cc1	-2	-1	5	5	-6	0
O=C(NNS(=O)(=O)c1ccccc1[N+](=O)[O-])c1ccccc1Cl	12*	1	-1	5	1	-2
COc1c(O)c(O)c2oc(-c3ccccc3)cc(=O)c2c1OC	11*	-2	-1	-5	-5	2
